Screening results deposited in PubChem by Broad Institute.
SIRT5 inh – sirtuin-5 (human) deacylase inhibition. Purified SirT5, succinyl-peptide AMC, trypsin-coupled fluorescence. 330,000 compounds, 1.1% hits. inhibition, % at 15 µM. Q9NXA8; in the data active means inhibition above about 15%
Target sequence (Q9NXA8 whole entry, looked up): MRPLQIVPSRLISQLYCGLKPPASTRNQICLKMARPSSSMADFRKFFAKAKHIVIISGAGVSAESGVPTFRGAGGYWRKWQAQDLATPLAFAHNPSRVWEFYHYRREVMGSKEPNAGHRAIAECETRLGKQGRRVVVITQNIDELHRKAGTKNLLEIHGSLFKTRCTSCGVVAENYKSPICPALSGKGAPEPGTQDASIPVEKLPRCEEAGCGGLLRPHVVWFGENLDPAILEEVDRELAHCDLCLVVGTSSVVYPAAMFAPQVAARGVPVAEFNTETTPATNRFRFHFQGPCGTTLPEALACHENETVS
ERAP1 inh – ERAP1 (human) enzyme inhibition; Q9NZ08; 340,000 compounds, 0.15% hits; recombinant ERAP1, Leu-AMC fluorescence, 60 min; inhibition, % at 10.7 µM;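 active means mean replicate inhibition of at least 30%, or all replicates individually reaching that 30% level; inactive means mean below 30% and not every replicate reaching it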;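 further: 0% = neutral control wells and 100% = L-leucinethiol positive control wells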
FGF22 binding – binders of recombinant human FGF22 by thermal shift. 340,000 compounds, 1.5% hits. SYPRO orange fluorescence; percent of sucrose octasulfate shift, DMSO zero. AID 651658. activity (Tm shift, normalised), % at 9.99 µM;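 active means mean Tm shift, scaled 0 neutral to 100 positive control, at about 1.3% or above, every replicate too, limit read from the data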
Target sequence (Q9HCT0 whole entry, looked up): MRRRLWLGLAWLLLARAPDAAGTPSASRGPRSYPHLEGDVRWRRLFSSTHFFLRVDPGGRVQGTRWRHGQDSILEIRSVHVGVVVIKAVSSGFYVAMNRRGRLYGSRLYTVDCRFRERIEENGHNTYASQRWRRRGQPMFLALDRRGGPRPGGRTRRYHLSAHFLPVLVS
Casp6 inh – inhibitors of human caspase-6; P55212; purified caspase-6, Z-VEID-R110 cleavage fluorescence; 350,000 compounds, 0.53% hits; inhibition, % at 12.5 µM;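 active means mean inhibition across replicates at least about 35%, with every replicate also reaching that limit, limit read from the data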;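 further: 0% = median of neutral control wells and 100% = no fluorescence left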
The depositor's hits bear a star; . = no result shown; ! = a repeat was not active. This is a sample that favours compounds with a hit; in the whole collection about 3.1% have one here.

SMILES	SIRT5 inh	ERAP1 inh	FGF22 binding	Casp6 inh
CCC(C)N(C(=O)Cn1c(Cl)nc2c1c(=O)n(C)c(=O)n2C)C1CCS(=O)(=O)C1 (stereo not given)	3.1	-0.9	0.3	1.6
O=C(Nc1ccc(N2CCCC2)c(Cl)c1)c1cccs1	67.1*	-2.4	1.2	1.1
CCC(=O)N1C[C@H]2[C@@H](c3ccccc31)[C@H](CO)N2C(=O)Nc1ccccc1	2.9	6.2	-0.4	-2.3
Cc1noc(C)c1S(=O)(=O)Nc1ccc2c(c1)C(=O)N([C@H](C)CO)C[C@H](C)[C@H](CN(C)Cc1ccc(C(=O)O)cc1)OCCCC[C@@H](C)O2	0.2	-3.4	1.4*	-2.0
O=C(Nc1ccc2c(c1)OCO2)N[C@@H]1CC[C@H](CCNC(=O)C2CCCC2)O[C@H]1CO	1.1	1.9	-0.5	2.8
C[C@@H]1CN([C@@H](C)CO)C(=O)c2cc(NS(=O)(=O)c3ccc(F)cc3)ccc2O[C@@H](C)CCCCO[C@@H]1CN(C)Cc1ccc(C(=O)O)cc1	2.0	0.1	-0.2	1.5
C[C@H]1CCCCO[C@H](CN(C)C(=O)C2CCCCC2)[C@@H](C)CN([C@@H](C)CO)C(=O)c2cc(NC(=O)NC3CCCCC3)ccc2O1	15.7*!	-1.6	-0.1	29.7
C[C@@H]1CCCCO[C@H](CN(C)S(=O)(=O)c2ccc(F)cc2)[C@@H](C)CN([C@@H](C)CO)C(=O)c2cc(NC(=O)Nc3ccccc3)ccc2O1	.	.	0.2	.
CO/N=C/C(C#N)=C/c1ccc(OC)cc1	0.6	-6.3	43.7*	0.1
Cc1ccc(NC(=O)CN2C(=O)S/C(=C\c3cccn3-c3cccc(C(=O)O)c3)C2=O)cc1C	1.6	-0.3	0.1	1.1
COc1ccc(S(=O)(=O)Nc2cccc3c2O[C@H](CN(C)Cc2ccc(Cl)c(Cl)c2)[C@@H](C)CN([C@H](C)CO)C3=O)cc1	15.1*	1.4	-0.1	0.3
CC(C)c1ccc(Nc2nc(N3CCOCC3)nc(N3CCOCC3)n2)cc1	.	-2.2	1.6*	0.4
C[C@@H]1CN([C@@H](C)CO)S(=O)(=O)c2ccc(C3=CCCCC3)cc2O[C@H]1CN(C)C(=O)Cc1ccncc1	8.7	0.1	-0.2	0.0
Cc1ccc(S(=O)(=O)Nc2ccc3c(c2)C(=O)N([C@@H](C)CO)C[C@@H](C)[C@@H](CN(C)C(=O)Nc2ccc(C(F)(F)F)cc2)OCCCC[C@@H](C)O3)cc1	15.3*	1.2	0.1	-0.7
CCN(CC)c1ccc(/C=N/N2CCN(Cc3ccc(C)cc3)CC2)c(O)c1	20.1*	0.2	0.1	-1.4
COc1ccc(CN(C)C[C@H]2Oc3ccc(NC(=O)CCC(F)(F)F)cc3C(=O)N([C@H](C)CO)C[C@H]2C)cc1	-2.4	-1.3	0.1	-2.7
O=C(C[C@@H]1CC[C@H](NC(=O)c2ccc3c(c2)OCO3)[C@@H](CO)O1)NC1Cc2ccccc2C1	-5.6	0.9	-0.1	-1.0
CN1CCN(S(=O)(=O)c2ccc(C3CCCCC3)cc2)CC1	-2.0	95.9*	0.3	-7.4
CS(=O)(=O)N1N=C(c2ccco2)CC1c1ccco1 (stereo not given)	0.4	-2.9	0.0	62.3*
CCOC(=O)c1c2ccc(OCC(=O)NN)cc2n2ccccc12	-0.5	4.1	43.4*	8.7
C/C(=N\NC(=O)CC#N)c1cc2ccc(O)cc2oc1=O	-38.5	80.5*	-0.3	-0.8
CCNc1nc(NCC)n2c(SCC(=O)Nc3ccc(F)cc3)nnc2n1	-0.8	3.5	0.1	26.4
COc1cccc(C#Cc2ccc([C@@H]3[C@H]4CN(C(=O)Cc5cccnc5)CC(=O)N4[C@H]3CO)cc2)c1	1.2	-3.0	.	4.7
CCOC(=O)CSc1nc(=O)n2ccc(C)cc2n1	31.2*	-2.5	0.2	-6.5
CCC(C)NC(=O)c1oc2ccc(S(=O)(=O)N3CCC4(CC3)OCCO4)cc2c1C (stereo not given)	-4.1	-0.2	-0.4	-2.9
SMILES	SIRT5 inh	ERAP1 inh	FGF22 binding	Casp6 inh
Cc1noc(C)c1COc1ccc(CC(=O)NCc2ccccc2)cc1	-0.4	5.4	0.1	2.5
O=C(NN1C(=O)/C(=C/C=C/c2ccccc2)SC1=S)c1ccncc1	21.6*	7.4	1.0	16.6
CCS(=O)(=O)Nc1ccc2c(c1)C(=O)N(C)[C@H]1CC[C@H](CC(=O)NCCCN3CCOCC3)O[C@H]1CO2	0.2	-0.7	0.0	39.4*
CC[n+]1c(C)sc2cc(OC)ccc21	-5.0	30.0*	0.1	-0.3
COc1cc(NC(=O)COC(=O)CC(C)(C)C)c(C)cc1[N+](=O)[O-]	-2.1	-3.3	0.2	1.0
Cc1cc(C)n(CCC(=O)N2c3ccccc3CC2C)n1 (stereo not given)	16.5*	7.6	-0.1	1.6
O=C(COc1ccc(C(=S)N2CCCC2)cc1)Nc1ccccc1C(F)(F)F	-1.3	-0.7	0.1	0.4
Cc1ccc(S(=O)(=O)Nc2ccc3c(c2)C(=O)N([C@@H](C)CO)C[C@@H](C)[C@H](CN(C)Cc2ccccc2)OCCCC[C@H](C)O3)cc1	17.2*	2.1	0.0	2.9
O=C(Cc1cccs1)N/N=C/C=C\c1ccco1	0.8	4.7	0.5	34.3
COC(=O)COc1cc(Cl)c(C=O)cc1OC	0.1	-0.4	0.2	0.0
COc1cccc(NC(=O)N(C)C[C@@H]2Oc3cc(C#Cc4ccccc4)ccc3S(=O)(=O)N([C@@H](C)CO)C[C@@H]2C)c1	.	.	1.4*	.
O=C(CSCc1nc2c(nnn2Cc2ccc(F)cc2)c(=O)[nH]1)Nc1c(Cl)cc(Cl)cc1Cl	-0.1	5.5	43.3*	-1.4
Cc1nc(SC(C)C(=O)c2c(N)n(C)c(=O)n(C)c2=O)c2c(C)c(C)sc2n1 (stereo not given)	2.2	4.1	-0.2	49.4*
O=C(Nc1ccc2c(c1)[C@@H]1C[C@@H](CC(=O)N3CCCCC3)O[C@@H](CO)[C@@H]1O2)NC1CCCC1	0.3	-2.1	-0.4	-1.4
Cc1ccccc1C(=O)Nc1ccc2nc3n(c(=O)c2c1)CCCC3	-1.9	-0.1	0.3	0.7
COc1ccc(Nc2cc(C)nc3ccccc23)cc1	18.3*	1.9	0.1	-3.3
CCOC(=O)c1sc(NC(=O)C2CCC2)cc1C	0.2	3.5	43.3*	-1.4
CC(O)CNc1nc2sc3c(c2c(=O)n1CCc1ccccc1)CCCCC3 (stereo not given)	6.0	-0.3	44.2*	0.7
Cc1noc(C)c1S(=O)(=O)Nc1ccc2c(c1)C(=O)N([C@@H](C)CO)C[C@H](C)[C@H](CN(C)Cc1ccc(C(=O)O)cc1)OCCCC[C@H](C)O2	-3.1	-3.4	1.3*	0.1
O=C(c1ccc(N2CCCC2)c([N+](=O)[O-])c1)N1CCN(S(=O)(=O)c2ccccc2)CC1	32.6*	1.1	0.1	2.2
O=C(O)c1ccc(-c2ccc(/C=C3\NC(=O)N(Cc4ccc(Cl)cc4)C3=O)o2)cc1Cl	25.9*	-1.7	0.3	64.6*
C[C@H]1[C@@H]2C[C@@]3(O[C@H](c4ccccn4)N=C3C[C@@H]1c1ccccc1)N(Cc1ccncc1)C2=O	.	-0.3	48.5*	-1.4
